# Test results published in PubChem BioAssay (NCI).
# Compounds without any hit were thinned out: in the full panel of roughly 83,000, 20% have a hit.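 In brief: 96-well plates, 48 h treatment, single concentration, percent growth endpoint.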 The source made the active and inactive calls. How the source made its calls: active means growth percent below 10; inactive means the rest.
# System: IGROV1 ovarian
# Experiment: NCI-60 one-dose screen, 48 h (100 = growth as untreated, 0 = no growth, -100 = all killed)
# Conditions: 10 µM
row,SMILES,growth
1,COc1ccc(-c2nc(-c3nc4ccc(Cl)cc4[nH]3)c3ccccn23)cc1,84.8% (inactive)
2,O=C(O)c1ccc(P(=O)(O)O)c([N+](=O)[O-])c1,119% (inactive)
3,COc1ccc2c(c1)N(CCO)C1=C(C(=O)OC1)C2c1ccc(OC)c(OC)c1 (stereo not drawn),53.4% (inactive)
4,CC(=O)O[C@]1(C)CC[C@H]2[C@H](CNCCc3ccc(Cl)cc3)C(=O)O[C@@H]2C2=C(C)C(=O)C[C@H]21,97.5% (inactive)
5,COc1ccc(Cl)cc1-n1nnc(-c2nc3ccccc3[nH]2)c1N,85.5% (inactive)
6,O=C1/C(=C\c2ccc(F)cc2)CN(C(=O)c2ccccc2)C/C1=C\c1ccc(F)cc1,21.8% (inactive)
7,CCC(=O)N1C/C(=C/c2ccc(Cl)cc2)C(=O)/C(=C/c2ccc(Cl)cc2)C1,-66.1% (active)
8,COc1cc(C2CC(c3ccc(Nc4ccnc5cc(Cl)ccc45)cc3)=NN2c2ccc(Cl)cc2)cc(OC)c1OC (stereo not drawn),57.5% (inactive)
9,COc1cc(NC(=O)CCSc2nc3ccc(C)cc3c(=O)n2Cc2ccccc2)cc(OC)c1OC,110% (inactive)
10,COc1cc(Nc2ncnc(Nc3ccc4c(n3)NC(=O)C(C)(C)O4)n2)cc(OC)c1OC,-46.1% (active)
11,C[C@@H]1C=C2C(=O)O[C@@H]3CC[C@H](C1)[C@]23O,42.2% (inactive)
12,N#CCCN1C/C(=C/c2ccc(Cl)cc2)C(=O)/C(=C/c2ccc(Cl)cc2)C1,-66.7% (active)
13,Cc1[nH]nc2c1C(c1cnn(C)c1)C(C#N)=C(N)O2 (stereo not drawn),106% (inactive)
14,O=C(Nc1nc2ccc(F)cc2s1)c1cc(-c2ccc(F)cc2)n2nc(-c3ccccc3)cc2n1,122% (inactive)
15,COc1ccc(-c2nc(-c3nc4cc(Cl)c(Cl)cc4[nH]3)c3ccccn23)cc1,75.9% (inactive)
16,Cc1ccc(CC#N)cc1C,74.9% (inactive)
17,O=C1/C(=C\c2ccc(Cl)cc2)CN(C(=S)Nc2ccccc2)C/C1=C\c1ccc(Cl)cc1,-72.9% (active)
18,C#Cc1ccc(-n2c(/C=C/c3ccc4ccccc4n3)nc3ncccc3c2=O)cc1,-65.6% (active)
19,N#CCCN1C/C(=C/c2ccccc2)C(=O)/C(=C/c2ccccc2)C1,55.8% (inactive)
20,CCC(=O)N1C/C(=C/c2ccc(OC)cc2)C(=O)/C(=C/c2ccc(OC)cc2)C1,41.8% (inactive)

row,SMILES,growth
1,Cc1ccc(C)c(C(O)(c2cc(C)ccc2C)C2(O)CCCCC2)c1,104% (inactive)
2,O=C1/C(=C\c2ccc(F)cc2)CN(C(=O)c2ccc([N+](=O)[O-])cc2)C/C1=C\c1ccc(F)cc1,33.9% (inactive)
3,CC(=O)OCc1cc(-c2nc3ccccc3[nH]c2=O)nn1-c1ccc(Cl)cc1,93.2% (inactive)
4,O=C1/C(=C\c2ccc(Cl)cc2)CN(C(=O)c2ccccc2)C/C1=C\c1ccc(Cl)cc1,4.31% (active)
5,CC(C)(C)c1cc(Br)cc(C(C)(C)C)c1O,115% (inactive)
6,C#Cc1ccc(-n2c(/C=C/c3ccc(C(F)(F)F)cc3)nc3ncccc3c2=O)cc1,34% (inactive)
7,CC/C(=C(/c1ccc(OCCN(C)C)cc1)c1ccc(OC(=O)CCCCC(=O)c2c(C)[nH]c(/C=C3\N=C(c4ccc[nH]4)C=C3OC)c2C)cc1)c1ccccc1,85.4% (inactive)
8,CSc1nn(-c2ccccc2)c2ncnc(Oc3ccccc3)c12,87.4% (inactive)
9,COc1cc(/C=C\c2cc(OC)c(OC)c(OC)c2)cc(NS(=O)(=O)c2ccc(Cl)cc2)c1OC,46.8% (inactive)
10,COc1ccc(/C=C2/CN(CCC#N)C/C(=C\c3ccc(OC)cc3)C2=O)cc1,7.88% (active)
11,c1ccc(CP(Cc2ccccc2)c2ccccc2)cc1,78.6% (inactive)
12,COc1ccc(-c2nc(-c3nc4cc(Cl)c(F)cc4[nH]3)c3ccccn23)cc1,74.6% (inactive)
13,Cc1nc2ccccc2c(N)c1-c1cc(C)c2c(C)nc3ccccc3c2n1,-92% (active)
14,CC1(C)CCC(=NNC(N)=S)CC1,116% (inactive)
15,Nc1nc(Nc2ccccc2)n[nH]1,97.7% (inactive)
16,CCOC(=O)N1C/C(=C/c2ccc(OC)cc2)C(=O)/C(=C/c2ccc(OC)cc2)C1,17.2% (inactive)
17,CC(=O)n1c(-c2ccc(Cl)c(Cl)c2)cn(-c2ccc(Cl)cc2)c1=O,4.07% (active)
18,N=C(N)c1ccc(-c2ccc(-c3ccco3)o2)cc1,69.7% (inactive)
19,COc1ccc(/C=C/C(C)=N/OCC(=O)O)cc1,106% (inactive)

# System: OVCAR-3 ovarian
# Experiment: as above
# Conditions: 10 µM
row,SMILES,growth
1,COc1ccc(-c2nc(-c3nc4ccc(Cl)cc4[nH]3)c3ccccn23)cc1,8.15% (active)
2,O=C(O)c1ccc(P(=O)(O)O)c([N+](=O)[O-])c1,111% (inactive)
3,COc1ccc2c(c1)N(CCO)C1=C(C(=O)OC1)C2c1ccc(OC)c(OC)c1 (stereo not drawn),-18.2% (active)
4,CC(=O)O[C@]1(C)CC[C@H]2[C@H](CNCCc3ccc(Cl)cc3)C(=O)O[C@@H]2C2=C(C)C(=O)C[C@H]21,99.2% (inactive)
5,COc1ccc(Cl)cc1-n1nnc(-c2nc3ccccc3[nH]2)c1N,86.7% (inactive)
6,O=C1/C(=C\c2ccc(F)cc2)CN(C(=O)c2ccccc2)C/C1=C\c1ccc(F)cc1,11.3% (inactive)
7,CCC(=O)N1C/C(=C/c2ccc(Cl)cc2)C(=O)/C(=C/c2ccc(Cl)cc2)C1,-47.2% (active)
8,COc1cc(C2CC(c3ccc(Nc4ccnc5cc(Cl)ccc45)cc3)=NN2c2ccc(Cl)cc2)cc(OC)c1OC (stereo not drawn),38% (inactive)
9,COc1cc(NC(=O)CCSc2nc3ccc(C)cc3c(=O)n2Cc2ccccc2)cc(OC)c1OC,67.9% (inactive)
10,COc1cc(Nc2ncnc(Nc3ccc4c(n3)NC(=O)C(C)(C)O4)n2)cc(OC)c1OC,35.9% (inactive)
11,C[C@@H]1C=C2C(=O)O[C@@H]3CC[C@H](C1)[C@]23O,66.9% (inactive)
12,N#CCCN1C/C(=C/c2ccc(Cl)cc2)C(=O)/C(=C/c2ccc(Cl)cc2)C1,-48.6% (active)
13,Cc1[nH]nc2c1C(c1cnn(C)c1)C(C#N)=C(N)O2 (stereo not drawn),106% (inactive)
14,O=C(Nc1nc2ccc(F)cc2s1)c1cc(-c2ccc(F)cc2)n2nc(-c3ccccc3)cc2n1,82.8% (inactive)
15,COc1ccc(-c2nc(-c3nc4cc(Cl)c(Cl)cc4[nH]3)c3ccccn23)cc1,39% (inactive)
16,Cc1ccc(CC#N)cc1C,95.4% (inactive)
17,O=C1/C(=C\c2ccc(Cl)cc2)CN(C(=S)Nc2ccccc2)C/C1=C\c1ccc(Cl)cc1,-87.6% (active)
18,C#Cc1ccc(-n2c(/C=C/c3ccc4ccccc4n3)nc3ncccc3c2=O)cc1,-66.8% (active)
19,N#CCCN1C/C(=C/c2ccccc2)C(=O)/C(=C/c2ccccc2)C1,16% (inactive)
20,CCC(=O)N1C/C(=C/c2ccc(OC)cc2)C(=O)/C(=C/c2ccc(OC)cc2)C1,-6.54% (active)

row,SMILES,growth
1,Cc1ccc(C)c(C(O)(c2cc(C)ccc2C)C2(O)CCCCC2)c1,93.6% (inactive)
2,O=C1/C(=C\c2ccc(F)cc2)CN(C(=O)c2ccc([N+](=O)[O-])cc2)C/C1=C\c1ccc(F)cc1,10.3% (inactive)
3,CC(=O)OCc1cc(-c2nc3ccccc3[nH]c2=O)nn1-c1ccc(Cl)cc1,116% (inactive)
4,O=C1/C(=C\c2ccc(Cl)cc2)CN(C(=O)c2ccccc2)C/C1=C\c1ccc(Cl)cc1,-8.04% (active)
5,CC(C)(C)c1cc(Br)cc(C(C)(C)C)c1O,108% (inactive)
6,C#Cc1ccc(-n2c(/C=C/c3ccc(C(F)(F)F)cc3)nc3ncccc3c2=O)cc1,-8.86% (active)
7,CC/C(=C(/c1ccc(OCCN(C)C)cc1)c1ccc(OC(=O)CCCCC(=O)c2c(C)[nH]c(/C=C3\N=C(c4ccc[nH]4)C=C3OC)c2C)cc1)c1ccccc1,80.1% (inactive)
8,CSc1nn(-c2ccccc2)c2ncnc(Oc3ccccc3)c12,91.2% (inactive)
9,COc1cc(/C=C\c2cc(OC)c(OC)c(OC)c2)cc(NS(=O)(=O)c2ccc(Cl)cc2)c1OC,10.3% (inactive)
10,COc1ccc(/C=C2/CN(CCC#N)C/C(=C\c3ccc(OC)cc3)C2=O)cc1,-26% (active)
11,c1ccc(CP(Cc2ccccc2)c2ccccc2)cc1,112% (inactive)
12,COc1ccc(-c2nc(-c3nc4cc(Cl)c(F)cc4[nH]3)c3ccccn23)cc1,81.3% (inactive)
13,Cc1nc2ccccc2c(N)c1-c1cc(C)c2c(C)nc3ccccc3c2n1,-96.6% (active)
14,CC1(C)CCC(=NNC(N)=S)CC1,112% (inactive)
15,Nc1nc(Nc2ccccc2)n[nH]1,119% (inactive)
16,CCOC(=O)N1C/C(=C/c2ccc(OC)cc2)C(=O)/C(=C/c2ccc(OC)cc2)C1,0.817% (active)
17,CC(=O)n1c(-c2ccc(Cl)c(Cl)c2)cn(-c2ccc(Cl)cc2)c1=O,3.73% (active)
18,N=C(N)c1ccc(-c2ccc(-c3ccco3)o2)cc1,88.2% (inactive)
19,COc1ccc(/C=C/C(C)=N/OCC(=O)O)cc1,113% (inactive)
